Screens deposited in PubChem by Bradner/Qi Labs at DFCI.
The entries come from a sample that favours hits as a whole.
CBX7 inh = CBX7 inhibition, primary AlphaScreen. AlphaScreen His6-CBX7 / biotin-H3K27me3 peptide binding; active compounds read low. normalised signal (fraction of DMSO) (concentration not given with the values). 66,000 tested, 1.1% active. AID 1224903; in the data active = normalised signal below about 0.5
Target sequence (O95931 whole entry, looked up): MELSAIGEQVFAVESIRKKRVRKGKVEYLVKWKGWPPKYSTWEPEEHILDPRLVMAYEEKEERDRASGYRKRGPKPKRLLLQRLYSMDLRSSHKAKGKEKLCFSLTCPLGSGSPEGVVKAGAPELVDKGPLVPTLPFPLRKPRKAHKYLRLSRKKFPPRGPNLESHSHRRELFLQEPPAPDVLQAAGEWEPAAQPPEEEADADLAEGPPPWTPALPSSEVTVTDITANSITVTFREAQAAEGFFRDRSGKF
* = called active by the depositor; ! = a repeat was not active.

SMILES	CBX7 inh
CCOC(=O)c1cnc2c(C)cccc2c1Nc1ccc(N(C)C)cc1	0.25*
Cc1ccccc1Nc1c(-c2ccccn2)nc2ccccn12	0.13*
Cc1cc2ncn(C(C)c3ccccc3)c2cc1C (stereo unspecified)	1
COc1ccc(CCNc2nc(-c3ccc(Cl)cc3)cs2)cc1OC	0.92
Cc1cc(C)cc(Nc2cc(C(=O)NC3CCCC3)c3ccccc3n2)c1	1
CCOc1ccc(CCNC(=O)c2nc(-c3ccccc3C)oc2C)cc1OCC	1.1
Cc1cccc(CSc2nc3ccncc3n2CC(=O)Nc2ccc(C)cc2C)c1	1.1
Cc1ccc(-n2cc(-c3ccc4c(c3)OCO4)nc2SCC(=O)Nc2ccccc2)cc1	0.81
Cc1ccccc1-c1nc(C(=O)NC(C)c2ccccc2)c(C)o1 (stereo unspecified)	0.96
CC(=O)c1cccc(Nc2nc(-c3cccs3)cs2)c1	0.86
Clc1ccc(-c2csc(Nc3ccc4c(c3)OCO4)n2)cc1	0.64
CCOC(=O)c1nc(Nc2ccc(Oc3ccc(Cl)cc3)cc2)c2ccccc2n1	1
Cc1ccc(C)c(-n2c(Cc3cc(=O)[nH]c(=O)[nH]3)nnc2SCC(=O)Nc2cccc(C)c2C)c1	1.1
COC(=O)c1c(C)n(C)c2ccc(O)cc12	0.98
COc1ccc(Nc2nc(-c3sc(NC(C)=O)nc3C)cs2)cc1	0.74
Cc1ccc(-c2nc3ccccn3c2Nc2ccc3c(c2)OCO3)cc1	0.35*
CN(C)c1ccc(C2NC(C(=O)O)Cc3c2[nH]c2ccccc32)cc1 (stereo unspecified)	0.25*
CCCCN(CCCC)CCNC(=O)CN1C(=O)COc2ccccc21	1
CC(C)n1cnc2cc(NCc3cccc4ccccc34)ccc21	0.25*
COc1ccc(-c2nc(-c3ccccc3)c(-c3ccccc3)[nH]2)c(OC)c1	0.37*
COCc1cc(=O)[nH]c(Nc2nc3ccccc3o2)n1	0.12*
Cc1ccc(CNc2ccc3c(c2)ncn3C(C)(C)C)cc1	0.41*
Cc1ccc2c(c1)NC(=O)C(CC(=O)Nc1cccc(Cl)c1C)O2 (stereo unspecified)	1
Cc1ccn2c(NC(=O)c3ccc(F)cc3)c(-c3ccc(F)cc3)nc2c1	1.1
CCC(=O)Nc1nc(C)c(-c2csc(Nc3ccccn3)n2)s1	0.88
SMILES	CBX7 inh
Cc1c(C(=O)NCc2ccccc2)oc2ccc(S(=O)(=O)N3CCC4(CC3)OCCO4)cc12	0.98
O=C(NC1CC1)c1ccc2c(c1)N(Cc1ccccc1)C(=O)CS2	0.93
CC(C)CCNC(=O)CCCN1C(=O)CSc2ncccc21	0.89
O=C1CC(c2ccc(F)cc2)Sc2ccccc2N1 (stereo unspecified)	0.89
c1cc2c(cc1Nc1nc3nonc3nc1N1CCOCC1)OCO2	1
O=C(O)C(NS(=O)(=O)c1cccc2cccnc12)c1ccccc1 (stereo unspecified)	1
CCC(C)NC(=O)C1=CCN(S(=O)(=O)c2ccc(Br)cc2)CC1 (stereo unspecified)	0.93
COc1ccc(OCC(O)Cn2c(=N)n(CCN3CCOCC3)c3ccccc32)cc1 (stereo unspecified)	1
COc1ccccc1OCc1nc(C#N)c(N2CCN(c3ccccc3)CC2)o1	0.52
CCOC(=O)c1cnc2cc(Cl)c(OC)cc2c1Nc1ccccc1OC	1
Cc1n[nH]c(C)c1CCCCOc1ccc(C(C)(C)C)cc1	0.82
COc1ccc(Nc2c(-c3ccccn3)nc3ccc(Br)cn23)cc1	0.84
CCN(CC)CCNC(=O)CCC(=O)Nc1ccc2nc(N3CCCCC3)cc(C)c2c1	0.97
CC1CCC(NC(=O)C2c3cccn3CC(=O)N2c2cccc(F)c2)CC1 (stereo unspecified)	1.1
Cc1ccc(CNC(=O)Cn2nc(-c3ccccc3)c3cc(Cl)ccc32)cc1	1.2
COc1ccccc1Nc1nc(C)nc2sc(C)c(C)c12	1
Cc1cc(N2CCCCC2)nc2ccc(NC(=O)CCC(=O)N3CCCC(C)C3)cc12 (stereo unspecified)	0.48*
CCCCCCOc1ccc(C(=O)Nc2ccccn2)cc1	1.1
CCOC(=O)c1ccc(NC(=O)c2cc3c(s2)-c2c(C)cccc2OC3)cc1	1.1
COc1ccc(NC(=O)CSc2nccn2-c2ccc(Cl)cc2)c(OC)c1	0.49*
Cc1ccccc1-c1nc(CN2CCC(C(=O)NCCCSC3CCCCC3)CC2)c(C)o1	0.81
Cc1ccc(-c2nc3cnccn3c2Nc2ccc(C(C)C)cc2)cc1	0.91
CCCCCn1c(CCCNC(=O)c2ccc(F)cc2)nc2ccccc21	1.2
CCOC(=O)c1sc2nc(C)nc(N3CCN(c4ccccc4F)CC3)c2c1C	1.1
COc1cc(C(=O)NCc2nnc(SCC(=O)Nc3cc(C)on3)o2)cc(OC)c1OC	0.051*
COc1ccc(N2CCN(C(=O)c3nn(-c4cccc(OC)c4)c(=O)c4ccccc34)CC2)cc1	0.84
CCc1ccc(-c2csc(Nc3cc(OC)c(Cl)cc3OC)n2)cc1	0.66
COc1cc(Nc2nc(-c3ccc(CC(C)C)cc3)cs2)c(OC)cc1Cl	0.48*
